# Measured values taken from PubChem BioAssay.
# The source made the active and inactive calls. Unless noted, the rule behind the calls is not given here.
# Columns and labels:
# [1] = anti-His antibody binders, primary screen, artefact control for SMM control protein annotation, biochemical, small-molecule microarray, 635 nm fluorescence (AID 1128); conditions: anti-His Alexa647 antibody binding, higher = more signal;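 note: score merges feature fluorescence with signal-to-noise for each printed compound spot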
# [2] = tested on: Human papillomavirus type 1a E7 protein (residues 1-88); assay: HPV1a E7 small-molecule binders, primary screen, biochemical, small-molecule microarray, residues 1-88, 635 nm (AID 1129); conditions: small-molecule microarray binding, fluorescence 635 nm; higher = more signal
# [3] = target: Focal adhesion kinase 1 (Homo sapiens) (UniProt Q05397); assay: small-molecule microarray binders of FAK, primary screen, biochemical, 635/667 nm fluorescence, BSA, DTT (AID 1130); conditions: PTK2 binding, 635 nm fluorescence, higher = more signal;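 note: composite of spot emission at 667 nm and signal to noise over triplicate slides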
# [4] = tested on: Fibrinogen (Alexa647-labelled); assay: fibrinogen binders on compound microarrays, profiling panel, artefact control for SMM control-protein annotation, biochemical, small-molecule microarray, 635/667 nm fluorescence (AID 1131); conditions: fibrinogen-A647 binding fluorescence, higher = more signal;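 note: z-score merges 667 nm fluorescence with per-spot signal-to-noise over triplicate slides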
# [5] = target: Follistatin (Homo sapiens) (UniProt P19883); assay: follistatin binders on small-molecule microarrays, primary screen, biochemical, small-molecule microarray, 635/667 nm fluorescence (AID 1132); conditions: FST binding, 635 nm fluorescence, higher = more signal
# [6] = target: Fibroblast growth factor 2 (Homo sapiens) (UniProt P09038); assay: FGF2 binders on small-molecule microarrays, primary screen, biochemical, small-molecule microarray, 635/667 nm fluorescence (AID 1133); conditions: small-molecule microarray binding, FGF2, fluorescence 635/667; higher = more signal
# [7] = mitochondrial membrane potential change in A549 cells, profiling panel, cell-based, JC-1 fluorescence, basal, 24 h, 100 nL (AID 1138); conditions: higher = more signal;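 note: A549 lung adenocarcinoma cells under basal conditions with no added stimulus; test concentration not given here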
# Lefty1 = Lefty1 binders on small-molecule microarrays, primary screen, biochemical, small-molecule microarray, 635/667 nm fluorescence (AID 1139); conditions: small-molecule microarray binding, fluorescence 635/667; higher = more signal
# [8] = tested on: wheat germ agglutinin (Triticum aestivum), Alexa647-labelled; assay: wheat germ agglutinin binders on compound microarrays, profiling panel, artefact control for SMM control-protein annotation, biochemical, small-molecule microarray, 635/667 nm fluorescence (AID 1140); conditions: WGA-A647 binding, 635 nm fluorescence, higher = more signal;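 note: score merges 667 nm feature emission with signal to noise over triplicate slides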
# [9] = target: Luciferin 4-monooxygenase (Photinus pyralis) (UniProt P08659); assay: firefly luciferase enzyme inhibitors, primary screen, biochemical, luminescence, purified enzyme, 2006 set (AID 1141); conditions: SteadyGlo luminescence, 30 min, higher = more signal, called active from +8 up or from −8 down;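 note: cell-free assay with purified firefly luciferase at 100 ng per well in PBS; test concentration not given here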
# [10] = tested on: Wnt5a (protein binding on small-molecule microarray); assay: Wnt5a binders on small-molecule microarray, primary screen, biophysical, 635/667 nm fluorescence (AID 1142); conditions: 635 nm fluorescence, higher = more signal;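 note: fluorescence read at 667 nm with signal to noise per printed feature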
# [11] = cell viability in Huh7 cells, primary screen, cytotoxicity control for HCV replication inhibitor project, CellTiter-Glo luminescence, basal, 48 h (AID 1143); conditions: Huh7 HCV replicon, higher = more signal, called active from +8 up or from −8 down;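 note: Huh7 hepatoma cells carrying a hepatitis C replication reporter with no stimulus; test concentration not given here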
# [12] = P. aeruginosa biofilm formation inhibitors, primary screen, PAO1 strain, BacTiter-Glo luminescence, LB-PBS (AID 1144); conditions: 12 h, higher = more signal
# [13] = CREB reporter modulators without forskolin, primary screen, cell-based, PC12, CRE-LacZ reporter, unstimulated (AID 1145); conditions: no forskolin, luminescence, 4.5 h, higher = more signal, called active from +8 up or from −8 down
# [14] = CREB reporter modulators under forskolin, primary screen, cell-based, PC12, CRE-LacZ reporter, forskolin-stimulated (AID 1146); conditions: luminescence, 4.5 h, higher = more signal, called active from +8 up or from −8 down;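 note: PC12 cells with 6xCRE LacZ reporter stimulated by forskolin 10 µM; beta-galactosidase reporter signal reflecting CREB driven transcription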
# [15] = target: Streptavidin (Streptomyces avidinii) (UniProt P22629); assay: streptavidin binders on small-molecule microarray, primary screen, artefact control for SMM compound annotation, biophysical, 635/667 nm fluorescence (AID 1147); conditions: streptavidin binding, higher = more signal;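 note: signal reflects streptavidin binding to arrayed compounds as a control protein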
# [16] = small-molecule binders of probe aInhba, primary screen, biochemical, small-molecule microarray, 635/667 nm fluorescence (AID 1148); conditions: higher = more signal;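 note: score merges 667nm spot fluorescence with signal-to-noise for antibody binding to printed compounds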
# Torsin-1A (Homo sapiens) [17] = target: Torsin-1A (Homo sapiens) (UniProt O14656); assay: torsin A binders from cell lysate, primary screen, small-molecule microarray, wild-type, 635/667 nm (AID 1149); conditions: COS7 hTOR1A-WT lysate, 635 nm fluorescence, higher = more signal
# Torsin-1A (Homo sapiens) [18] = target: Torsin-1A (Homo sapiens) (UniProt O14656); assay: small-molecule binders of mutant TOR1A in lysate, primary screen, cell lysate, small-molecule microarray, COS7 lysate, 635/667 nm fluorescence (AID 1150); conditions: COS7 hTOR1A mutant lysate, 635 nm fluorescence, higher = more signal;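 note: score pools 667 nm emission and signal to noise measuring lysate protein binding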
# [19] = tested on: Sonic hedgehog protein (Shh); assay: small-molecule binders of Shh protein, primary screen, biochemical, small-molecule microarray, 635/667 nm fluorescence (AID 1151); conditions: small-molecule microarray binding, 635 nm fluorescence; higher = more signal;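 note: Shh protein binding to compounds spotted on small-molecule microarray slides; score combines spot fluorescence intensity with signal-to-noise across triplicate slides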
# Follistatin (Homo sapiens), sequence (P19883 whole entry, looked up): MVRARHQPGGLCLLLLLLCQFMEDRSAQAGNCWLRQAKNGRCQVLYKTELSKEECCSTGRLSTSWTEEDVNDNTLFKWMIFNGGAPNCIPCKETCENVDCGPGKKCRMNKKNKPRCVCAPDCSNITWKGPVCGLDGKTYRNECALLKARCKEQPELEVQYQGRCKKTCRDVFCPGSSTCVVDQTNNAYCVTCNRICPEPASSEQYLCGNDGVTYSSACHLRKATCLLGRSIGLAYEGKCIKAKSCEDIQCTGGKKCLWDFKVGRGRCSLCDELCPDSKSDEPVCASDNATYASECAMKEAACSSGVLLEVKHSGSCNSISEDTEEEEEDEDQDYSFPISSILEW
# Torsin-1A (Homo sapiens), sequence (O14656 whole entry, looked up): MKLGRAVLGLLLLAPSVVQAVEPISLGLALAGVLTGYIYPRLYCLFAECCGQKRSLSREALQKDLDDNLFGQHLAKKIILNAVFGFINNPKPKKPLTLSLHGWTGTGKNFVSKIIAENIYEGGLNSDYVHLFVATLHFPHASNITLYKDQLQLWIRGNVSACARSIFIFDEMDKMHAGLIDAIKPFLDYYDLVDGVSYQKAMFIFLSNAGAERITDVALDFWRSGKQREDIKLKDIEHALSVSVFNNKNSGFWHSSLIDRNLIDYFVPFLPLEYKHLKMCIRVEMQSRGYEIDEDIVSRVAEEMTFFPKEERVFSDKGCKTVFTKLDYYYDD
# Luciferin 4-monooxygenase (Photinus pyralis), sequence (P08659 whole entry, looked up): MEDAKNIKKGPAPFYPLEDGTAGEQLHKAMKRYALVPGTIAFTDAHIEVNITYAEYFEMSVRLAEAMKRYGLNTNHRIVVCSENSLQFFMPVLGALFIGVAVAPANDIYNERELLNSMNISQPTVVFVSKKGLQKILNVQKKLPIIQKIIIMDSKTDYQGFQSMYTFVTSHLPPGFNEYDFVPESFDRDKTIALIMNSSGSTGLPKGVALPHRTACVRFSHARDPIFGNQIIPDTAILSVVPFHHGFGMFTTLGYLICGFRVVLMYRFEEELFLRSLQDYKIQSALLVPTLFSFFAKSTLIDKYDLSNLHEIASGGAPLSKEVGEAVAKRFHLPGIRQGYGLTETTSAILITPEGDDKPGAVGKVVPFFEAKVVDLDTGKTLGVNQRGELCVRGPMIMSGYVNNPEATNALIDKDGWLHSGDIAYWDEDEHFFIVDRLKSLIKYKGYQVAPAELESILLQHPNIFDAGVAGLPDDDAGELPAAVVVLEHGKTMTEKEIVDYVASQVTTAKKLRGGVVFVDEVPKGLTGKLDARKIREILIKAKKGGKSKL
# Streptavidin (Streptomyces avidinii), sequence (P22629 whole entry, looked up): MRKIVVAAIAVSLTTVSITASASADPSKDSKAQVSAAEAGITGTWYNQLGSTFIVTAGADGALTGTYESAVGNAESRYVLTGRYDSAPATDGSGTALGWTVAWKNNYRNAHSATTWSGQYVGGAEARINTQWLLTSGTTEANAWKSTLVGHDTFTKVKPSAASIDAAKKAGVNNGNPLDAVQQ
# Fibroblast growth factor 2 (Homo sapiens), sequence (P09038 whole entry, looked up): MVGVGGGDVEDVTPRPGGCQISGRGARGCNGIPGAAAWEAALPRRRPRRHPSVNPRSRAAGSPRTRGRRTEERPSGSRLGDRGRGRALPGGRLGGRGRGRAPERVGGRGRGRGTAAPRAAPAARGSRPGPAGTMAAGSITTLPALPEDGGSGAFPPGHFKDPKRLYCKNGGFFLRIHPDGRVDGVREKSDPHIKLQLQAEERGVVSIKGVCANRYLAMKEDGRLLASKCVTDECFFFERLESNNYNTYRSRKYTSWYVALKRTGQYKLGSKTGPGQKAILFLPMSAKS
# Focal adhesion kinase 1 (Homo sapiens), sequence (Q05397 whole entry, looked up): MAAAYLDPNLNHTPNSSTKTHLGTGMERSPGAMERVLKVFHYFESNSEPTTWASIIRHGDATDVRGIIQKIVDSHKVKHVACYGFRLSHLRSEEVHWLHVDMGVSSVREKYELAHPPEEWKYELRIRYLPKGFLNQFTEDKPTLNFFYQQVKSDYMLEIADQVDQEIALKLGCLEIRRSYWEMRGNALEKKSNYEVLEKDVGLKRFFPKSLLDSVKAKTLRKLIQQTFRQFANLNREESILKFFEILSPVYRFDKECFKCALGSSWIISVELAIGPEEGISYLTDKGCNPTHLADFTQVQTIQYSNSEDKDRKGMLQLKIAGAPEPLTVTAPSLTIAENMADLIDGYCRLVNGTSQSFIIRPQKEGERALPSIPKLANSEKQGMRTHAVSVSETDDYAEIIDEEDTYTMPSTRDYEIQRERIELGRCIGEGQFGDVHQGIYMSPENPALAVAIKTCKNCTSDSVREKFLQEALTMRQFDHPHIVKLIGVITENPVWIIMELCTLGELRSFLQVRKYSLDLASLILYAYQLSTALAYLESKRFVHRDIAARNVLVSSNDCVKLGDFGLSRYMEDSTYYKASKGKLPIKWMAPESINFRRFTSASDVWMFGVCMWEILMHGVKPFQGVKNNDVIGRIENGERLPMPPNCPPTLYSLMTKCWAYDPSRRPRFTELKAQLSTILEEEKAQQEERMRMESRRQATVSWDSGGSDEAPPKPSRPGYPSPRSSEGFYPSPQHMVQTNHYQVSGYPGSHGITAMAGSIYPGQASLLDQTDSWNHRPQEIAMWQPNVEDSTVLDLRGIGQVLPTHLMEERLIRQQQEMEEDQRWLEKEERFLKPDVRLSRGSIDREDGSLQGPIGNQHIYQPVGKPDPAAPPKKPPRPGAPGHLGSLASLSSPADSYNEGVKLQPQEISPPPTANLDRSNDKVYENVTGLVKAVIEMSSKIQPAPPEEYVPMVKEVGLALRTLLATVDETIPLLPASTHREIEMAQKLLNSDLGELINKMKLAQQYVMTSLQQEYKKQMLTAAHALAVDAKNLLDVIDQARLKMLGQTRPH
Structure (SMILES),composite z-score [1],composite z-score [2],composite z-score [3],composite z-score [4],composite z-score [5],composite z-score [6],z-score [7],composite z-score (Lefty1),composite z-score [8],z-score [9],composite z-score [10],z-score [11],z-score [12],z-score [13],z-score [14],composite z-score [15],composite z-score [16],composite z-score (Torsin-1A (Homo sapiens) [17]),composite z-score (Torsin-1A (Homo sapiens) [18]),composite z-score [19]
COc1cc(OC)c(C(O)C2C=CC3C(=O)N(Cc4ccccc4)C(=O)C3N2n2cnnc2)cc1Br (stereo not given),2.21,1.17,0.381,0.973,1.03,-0.148,-1.08,0.363,1.02,0.647 (inactive),0.25,-3.56 (inactive),-0.664 (inactive),0.677 (inactive),-1.4 (inactive),1.22,-0.0087,2.73,2.4,0.116
[N-]=[N+]=Nc1ccccc1C[C@@]1(C(=O)NCCN2CCOCC2)N=C(c2ccc(OCCCO)cc2)O[C@@H]1c1ccccc1N=[N+]=[N-],2.81,1.24,0.587,0.989,1.2,0.752,-0.381,0.383,0.898,-1.71 (inactive),0.734,-4.82 (inactive),1.52 (inactive),0.512 (inactive),-1.83 (inactive),0.425,0.518,0.801,-0.283,0.201
NC(=O)NCC#Cc1ccc2c(c1)[C@]1(C(=O)N2)[C@H](c2ccccc2OCCO)N2[C@H](c3ccccc3)[C@H](c3ccccc3)OC(=O)[C@H]2[C@@H]1C(=O)NC[C@H](O)c1ccccc1,1.1,-0.28,0.183,0.699,0.109,-0.751,-0.203,-0.0823,0.91,0.896 (inactive),-0.287,-2.62 (inactive),0.129 (inactive),0.0384 (inactive),-0.278 (inactive),0.83,-0.101,0.142,-0.487,-0.174
CC1CC/C=C\[C@H]2OC34C=CCN(C(C)C)C(=O)[C@H]3N(CCO)C(=O)[C@@H]4C2C(=O)O1 (stereo not given in full),-0.567,-0.724,-0.301,-1.41,-1.27,-1.03,0.193,-0.445,-0.748,-0.886 (inactive),-0.417,-0.177 (inactive),0.591 (inactive),-0.619 (inactive),-0.599 (inactive),-1.14,-0.203,-0.737,-1.17,-0.778
CC(C)[Si](C#C[Si](C(C)C)(C(C)C)C(C)C)(O[C@H](c1ccccc1)c1cn(Cc2ccccc2)nn1)C(C)C,0.259,0.733,0.23,0.436,0.532,0.2,0.238,0.635,0.212,0.87 (inactive),-0.0366,-0.071 (inactive),-1.32 (inactive),-0.752 (inactive),-0.166 (inactive),0.652,-0.016,0.412,0.107,0.558
